Source: paper PMC4552634, “A New Set of Chemical Starting Points with Plasmodium falciparum Transmission-Blocking Potential for Antimalarial Drug Discovery” (PLoS ONE, 2015)
Like-named read-outs stand apart in the source and are kept apart here. Screen size: about 13,000 compounds; about 3,200 (25%) showed an effect of 50% or more. This is one part of the list.

System: P. falciparum stage V gametocytes
Set-up: BacTiter-Glo ATP luminescence viability of purified stage V gametocytes in 384-well plates, per cent inhibition versus DMSO
Conditions: 48 h, 5 µM, inhibitor

Structure (SMILES)	% Inhibition [%]	% Inhibition (% Inhibition) [%]
COc1ccc(NC(=O)[C@H](Cc2ccccc2)Nc2cc(C)nc(NCCc3ccccc3)n2)cc1 [TCMDC-134774]	119.9	
CCN(CCCN1CCCCC1)c1nc(C)cc(Nc2ccc(Cl)cc2)n1 [TCMDC-137045]	21.21	
CC1(C)N=C(N)N=C(N)N1OCCSc1ccc(Cl)c(Cl)c1 [TCMDC-131704]	5.969	
CS(=O)(=O)c1cccc(-c2cnc3[nH]cc(-c4ccc(C(=O)O)cc4)c3c2)c1 [TCMDC-136271]	0.4612	
CC1CCN(CCNC(=O)c2ccc3c(=O)n(Cc4ccc(Cl)cc4)c(=S)[nH]c3c2)CC1 [TCMDC-125693]	-28.57	
O=C(Nc1cncc(NC(=O)c2ccc(Cl)c(Cl)c2)c1)c1ccc(Cl)c(Cl)c1 [TCMDC-134576]	-22.28	
COc1ccc2nccc(N3CCC(CCNCc4ccc5c(n4)NC(=O)CS5)CC3)c2c1.Cl [TCMDC-141905]	-14.76	
Cc1ccc(NC(=O)c2cc(S(=O)(=O)NC(C)(C)C)ccc2C)nc1 [TCMDC-125009]	54.13	
O=c1[nH]ccc2nc(N[C@@H]3CCNC3)nc(Nc3ccc4c(c3)S(=O)(=O)CC4)c12 [TCMDC-135044]	71.11	
Cc1c(Cl)ccc2sc(N3CCN(C(=O)c4ccc([N+](=O)[O-])o4)CC3)nc12 [TCMDC-125453]	88.71	
Cc1cccc2[nH]c(-c3ccc(-c4cccc(NC(=O)Cc5cnc[nH]5)c4)cc3)nc12 [TCMDC-136942]	73.44	
CC(=O)Nc1cccc(-c2cnc(N)c3cc(-c4ccc5c(c4)OCO5)ccc23)c1 [TCMDC-134504]	30.5	
Cc1noc(C)c1-c1ccc2c(Nc3ccccc3C(C)(C)C)c(C(=O)NCc3cccc4ccccc34)cnc2c1.Cl [TCMDC-136375]	-44.64	
CC(=O)Nc1ccc(OCCN(Cc2ccccc2C(F)(F)F)c2ccc(C#N)c(C(F)(F)F)c2)c(Cl)c1 [TCMDC-132790]	76.06	
O=C(Nc1cccc(-c2cccc(-c3nc4ccc(F)cc4[nH]3)c2)c1)c1csnn1 [TCMDC-136899]	16.2	
CN1CCC(NCc2ccc(-c3cccc(S(=O)(=O)NCc4ccccc4)c3)cc2)CC1 [TCMDC-132238]	104.8	
O=C(Nc1ccc(CN2CCN(S(=O)(=O)c3ccc(Cl)s3)CC2)cc1)c1cccs1 [TCMDC-136320]	18.17	
O=C(Nc1ccc2c(c1)CCN2C1CCN(Cc2cccc(C(F)(F)F)c2)C1)c1ccco1 (stereo not shown) [TCMDC-135065]	-42.49	
N#Cc1ccc2c(c1)CCN(CCC1CCC(NC(=O)c3cc4ccc(Cl)cc4[nH]3)CC1)C2 (stereo not drawn) [TCMDC-139194]	-33.95	
COC(=O)C1=CNC=C(C(=O)OC)C1c1ccc(Cl)c([N+](=O)[O-])c1 [TCMDC-125154]	-60.53	
O=C(NC1CCN(c2ccnc3cc(Cl)ccc23)C1)c1ccc(C(F)(F)F)cc1 (stereo not drawn) [TCMDC-133661]	38.8	
Clc1cc(Nc2ncnc3sc(C#C[C@H]4CCCN4)cc23)ccc1OCc1cccnc1Cl [TCMDC-134849]	8.343	
O=c1cc(NCCCNCc2ccc(C(F)(F)F)c(F)c2)[nH]c2ccccc12 [TCMDC-139428]	-42.45	

Structure (SMILES)	% Inhibition [%]	% Inhibition (% Inhibition) [%]
COc1ccc2c(c1)[nH]c1c(C=Cc3ccccc3)nccc12 [TCMDC-125877]	-0.575	
O=C(Nc1ccc(Cl)cc1)N1CCN(C2CCCCC2)CC1 [TCMDC-125819]	10	
CCCOc1ccc(C=C(CC(=O)O)c2nc3ccccc3s2)cc1OCC [TCMDC-125020]	4.95	
O=S(=O)(Nc1cccc(CCN2CCCCC2CCN2CCCC2)c1)c1ccc(-c2ccccc2)cc1 (stereo not drawn) [TCMDC-134093]	39.18	
COc1ccc2ncc(F)c(C(O)CN3CCC(NCc4ccc5c(n4)NC(=O)CO5)CC3)c2c1 (stereo not shown) [TCMDC-135530]		22.05
Nc1cccc(CNCc2cccc(-c3ccc(-c4nc5ccc(C(F)(F)F)cc5[nH]4)cc3)c2)c1 [TCMDC-132935]	-40.76	
COc1c(C2CCN(CCCCNC(=O)C=Cc3ccccc3C(F)(F)F)CC2)ccc2c1CCCC2 [TCMDC-135279]	85.89	
Cc1ccc(Cn2ncc(N3CCNCC3)c(Cl)c2=O)cc1NC(=O)Nc1ccc(-c2ccccc2)cc1 [TCMDC-141921]	40.54	
Cc1cc(-c2cccc3c(C(=O)N4CCc5cc6nccc(N7CCCN(C)CC7)c6cc54)cccc23)cc(C)n1 [TCMDC-140244]	100.8	
CC(NCCc1cccc(Cl)c1)C(O)c1ccc(OCCCCCCOc2ccc(C(O)C(C)NCCc3cccc(Cl)c3)cc2)cc1 (stereo not drawn) [TCMDC-139334]	98.69	
Oc1ccc(OCc2ccccn2)cc1 [TCMDC-125881]	0.9057	
Cc1cccc2nc(-c3ccc(-c4cccc(CNCc5cccc(N)c5)c4)s3)[nH]c12.O=C(O)C(F)(F)F [TCMDC-132936]	-17.71	
O=C(COc1ccccc1Cl)N1CCc2cc3nccc(N4CCN5CCC[C@H]5C4)c3cc21 [TCMDC-140049]	15.14	
O=C(/C=C/c1ccc(F)c(C(F)(F)F)c1)N1CCC(CN2CCC(c3c[nH]c4ccccc34)CC2)CC1 [TCMDC-140384]	-23.83	
COc1ccc(S(=O)(=O)N2CCCC(C)C2)cc1N1CCN(C(=O)c2ccc([N+](=O)[O-])o2)CC1 (stereo not shown) [TCMDC-124803]	27.68	
O=C(Nc1cccc(CN2CCCN(Cc3ccc4c(c3)OCO4)CC2)c1)c1cc2ccccc2s1 [TCMDC-141865]	83.34	
CCN(CC)CCCNc1ncc2c(-c3ccc(NC(=O)Nc4cc(C(F)(F)F)ccc4F)cc3)nn(C)c2n1 [TCMDC-141583]	96.86	
CCOc1cc(C(=O)N[C@@H](Cc2ccccc2)[C@H](O)CNCc2cc(OC)cc(OC)c2)cc(N2CCCCS2(=O)=O)c1 [TCMDC-134524]	22.64	
COc1ccc(Oc2ccc(-c3c(C)[nH]c(C)c(Cl)c3=O)cc2)cc1 [TCMDC-136134]	78.59	
COc1cccc2cc(C(=O)N[C@@H](CC(C)C)C(=O)N[C@H](C=NN(C)C(=O)OC(C)(C)C)Cc3ccccc3)oc12 [TCMDC-136133]	30.7	
CCCC(C)NC(=O)[C@H](CC1CCCCC1)NC(=O)c1ccc(O)c(-c2cccc(C(F)(F)F)c2)c1 (stereo partly shown) [TCMDC-140808]	13.25	
COc1ccc(Nc2ncc(C#N)c(Nc3ccccc3C(N)=O)n2)cc1N1CCN(C)CC1 [TCMDC-134117]	-97.62	
CN1CCC(Oc2cc(NC(=O)Nc3ccc(-c4ccncc4)c(Cl)c3)ccc2Cl)CC1 [TCMDC-139205]	28.36	

Structure (SMILES)	% Inhibition [%]	% Inhibition (% Inhibition) [%]
Fc1cccc(COc2ccc(Nc3ncnc4sc(C#C[C@H]5CC[C@H](CNCC(F)(F)F)N5)cc34)cc2Cl)c1 [TCMDC-135422]	-57.82	
O=C(Nc1ccc2c(c1)CCN(C1CCC1)CC2)c1cn(-c2ccccc2)nc1-c1ccccc1 [TCMDC-136083]	54.47	
Cc1cc(NC(=O)c2cccs2)ccc1OC1CCN(Cc2ccccc2)C1 (stereo not drawn) [TCMDC-133968]	-2.762	
Cc1[nH]c(C)c(-c2ccc(Oc3ccc(F)cc3)cc2)c(=O)c1Br [TCMDC-137402]	76.64	
O=C(Nc1cc(Cl)ccc1-n1cncn1)C1(c2ccccc2)CC1 [TCMDC-125455]	2.448	
CCOc1ccc(C2CCN(CCCCNC(=O)c3ccc(NC(=O)c4ccc(Cl)cc4)cc3)CC2)c(Cl)c1 [TCMDC-138365]	58.19	
O=C(NC1CCN(c2ccnc(Nc3ccc(F)cc3)n2)C1)c1cc2ccccc2s1 (stereo not drawn) [TCMDC-133599]	10.95	
CC(CCc1ccc(OCc2ccccc2)cc1)NCC(O)c1ccccc1 (stereo not shown) [TCMDC-131472]	8.257	
COC(=O)c1ccc(CC(C)NCC(O)c2cccc(C(F)(F)F)c2)c(Cl)c1 (stereo not shown) [TCMDC-131468]	4.686	
NS(=O)(=O)c1cccc(Nc2nc(N[C@@H]3CCNC3)nc3cc[nH]c(=O)c23)c1 [TCMDC-135057]	-11.44	
CCNc1cc(C)nc(Nc2ccc(NC(=O)c3ccccc3)cc2)n1 [TCMDC-124988]	-14.46	
Cc1ccc2c(NN=Cc3ccc(N(C)C)cc3)cc(C)nc2c1 [TCMDC-142076]	-47.79	
CCCc1cc(Cc2cnc(N)nc2N)cc2c1OC(C)C2C (stereo not shown) [TCMDC-138047]	3.526	
C[C@@H](COc1ccccc1)NCC(O)c1ccc([N+](=O)[O-])c(OCc2ccccc2)c1 (stereo partly drawn) [TCMDC-132032]	7.287	
Cc1ccc(NC(=O)c2ccc(NCCCN3CC(C)CC(C)C3)c([N+](=O)[O-])c2)cc1F (stereo not shown) [TCMDC-125684]	-7.765	
CCNc1cc(C(=O)N[C@@H](Cc2ccccc2)[C@H](O)CNC2(C(C)C)CCC2)cc(N2CCCCS2(=O)=O)c1 [TCMDC-135375]	21.07	
COc1ccc(CNC2Cc3ccccc3C2)cc1-c1cccc(S(=O)(=O)NCCN2CCCC2)c1 [TCMDC-132269]	112.5	
CC(C)C[C@H](NC(=O)c1cc2ccccc2s1)C(=O)N[C@H]1CCN(Cc2ccc(OC3CCN(C)C3)c(Cl)c2)C1 (stereo partly shown) [TCMDC-140293]	19.83	
O=C1CCCC1Sc1nc2ccccc2c(=O)n1-c1ccc(Cl)c(Cl)c1 (stereo not shown) [TCMDC-125029]	-36.37	
CN1CCN(CCCN(Cc2cccc(-c3ccc(CNCCc4ccccc4)cc3)c2)C(=O)c2cccs2)CC1 [TCMDC-140568]	106.4	
O=C(c1cc(C(=O)Nc2ccccc2F)c(=O)n(-c2ccccc2F)c1)c1cc(Cl)ccc1O [TCMDC-123625]	90.03	
